Experimental findings from ChEMBL document CHEMBL3988442, “University of Dundee, Small-Polar-MMV Screening Library” (2021) are described below.

Design in all cases: scale not given: direction of the effect not stated beside the values
Test [1] deals with Protein translocase subunit SecA (Escherichia coli (strain K12)) (UniProt P10408). Put plainly: Assay to Identify E. coli SecA ATPase Inhibitors. The test is classed as functional. To be noted: 30 µM.
Test [2] concerns the target T1, Ubiquitin-activating enzyme e1, putative (Leishmania donovani (strain BPK282A1)) (UniProt E9BSI1).
T1 sequence (whole entry): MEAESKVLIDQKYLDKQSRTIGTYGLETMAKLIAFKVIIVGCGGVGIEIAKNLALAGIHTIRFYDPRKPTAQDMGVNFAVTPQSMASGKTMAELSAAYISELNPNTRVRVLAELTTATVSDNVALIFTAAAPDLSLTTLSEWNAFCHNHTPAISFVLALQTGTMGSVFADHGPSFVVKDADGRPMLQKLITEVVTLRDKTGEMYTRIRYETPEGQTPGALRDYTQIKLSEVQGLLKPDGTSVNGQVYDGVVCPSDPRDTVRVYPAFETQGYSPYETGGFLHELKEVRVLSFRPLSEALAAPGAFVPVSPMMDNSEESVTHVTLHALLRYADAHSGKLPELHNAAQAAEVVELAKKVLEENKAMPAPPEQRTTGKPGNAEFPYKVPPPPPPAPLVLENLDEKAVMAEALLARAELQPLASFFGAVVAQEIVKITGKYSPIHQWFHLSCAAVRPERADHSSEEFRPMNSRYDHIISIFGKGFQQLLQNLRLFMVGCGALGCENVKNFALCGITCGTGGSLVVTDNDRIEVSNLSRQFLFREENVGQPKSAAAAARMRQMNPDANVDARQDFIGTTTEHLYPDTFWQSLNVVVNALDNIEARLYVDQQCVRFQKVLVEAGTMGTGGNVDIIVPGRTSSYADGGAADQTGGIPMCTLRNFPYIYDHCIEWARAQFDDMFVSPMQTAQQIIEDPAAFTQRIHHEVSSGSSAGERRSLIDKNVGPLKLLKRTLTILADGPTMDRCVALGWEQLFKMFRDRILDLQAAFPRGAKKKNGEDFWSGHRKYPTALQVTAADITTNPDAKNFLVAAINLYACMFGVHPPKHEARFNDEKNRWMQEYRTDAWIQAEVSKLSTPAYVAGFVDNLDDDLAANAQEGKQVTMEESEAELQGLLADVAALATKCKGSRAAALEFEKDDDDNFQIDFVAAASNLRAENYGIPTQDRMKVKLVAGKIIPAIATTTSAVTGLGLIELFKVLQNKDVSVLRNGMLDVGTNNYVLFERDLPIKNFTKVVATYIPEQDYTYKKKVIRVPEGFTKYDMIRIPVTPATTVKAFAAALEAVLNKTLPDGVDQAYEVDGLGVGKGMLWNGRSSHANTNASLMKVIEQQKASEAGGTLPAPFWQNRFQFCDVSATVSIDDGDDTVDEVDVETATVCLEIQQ
Put plainly: Leishmania donovani Ubiquitin Activating Enzyme (LdE1). The test is classed as functional. As to conditions: 30 µM.

The target of test [3] is AMP-activated protein kinase, AMPK (Homo sapiens) (UniProt P54646+O43741+P54619+Q9UGJ0+Q9Y478+Q13131+Q9UGI9). Put plainly: AMP-dependent Kinase enzyme assay. An in vitro enzyme assay that detects ADP turnover that is directly proportional to AMPK activity. This uses naive AMPK that is activated during the assay with MK-8722. To be noted: 30 µM. It is filed as functional.

For test [4], the target named is Sialic acid-binding Ig-like lectin 9 (Homo sapiens) (UniProt Q9Y336). Put plainly: Hs-Siglec9 ALPHAscreen SOP 20170721. To be noted: 10 µM. (Bead proximity is the source of the signal in Alpha formats.)
The test system of a further test is Trypanosoma cruzi. The experiment in a line: Trypanosoma cruzi phosphomannomutase and mannose-1-phosphate guanylyltransferase assay. To be noted: 10 µM. The test is classed as functional.
The target of test [5] is T2, Arginase-2, mitochondrial (Homo sapiens) (UniProt P78540).
T2 sequence (whole entry): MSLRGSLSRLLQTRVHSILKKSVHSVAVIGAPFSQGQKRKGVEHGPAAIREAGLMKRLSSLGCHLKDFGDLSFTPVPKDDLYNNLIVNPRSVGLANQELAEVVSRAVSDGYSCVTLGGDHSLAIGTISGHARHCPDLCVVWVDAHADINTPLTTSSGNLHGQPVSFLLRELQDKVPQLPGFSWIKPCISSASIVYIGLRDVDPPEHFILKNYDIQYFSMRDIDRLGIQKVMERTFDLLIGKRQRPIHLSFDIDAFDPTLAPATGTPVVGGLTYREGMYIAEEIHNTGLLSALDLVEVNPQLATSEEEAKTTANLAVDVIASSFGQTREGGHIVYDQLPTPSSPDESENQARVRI
Put plainly: in vitro enzyme assay to detect the production of urea directly proportional to the activity of Arginase II. Also: in the data most compounds retested in dose-response had high values. It is filed as functional. To be noted: 33.3 µM.

Test [6] addresses T3, Proteasome subunit beta (Trypanosoma cruzi) (UniProt O96673).
T3 sequence (whole entry): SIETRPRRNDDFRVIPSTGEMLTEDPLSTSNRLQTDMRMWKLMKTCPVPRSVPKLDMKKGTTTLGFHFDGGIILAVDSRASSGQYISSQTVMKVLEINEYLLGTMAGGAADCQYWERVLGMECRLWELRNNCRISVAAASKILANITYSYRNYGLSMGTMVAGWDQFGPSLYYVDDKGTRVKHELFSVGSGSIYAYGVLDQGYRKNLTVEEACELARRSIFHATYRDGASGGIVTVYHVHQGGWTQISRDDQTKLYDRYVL
The experiment in a line: Trypanosoma cruzi proteasome chymotrypsin-like activity (TcProtChymo) assay. Also: in the data most compounds retested in dose-response had high values. It is filed as functional. To be noted: 9.37 µM.

The species entered for the next test is Homo sapiens. Put plainly: To identify inhibition of the IFN signalling (Jak-Stat) pathway via expression of an eGFP reporter gene under the control of an IFN-stimulated response element (ISRE) containing MxA promoter. It is filed as functional. As to conditions: 30 µM. On the technique in general: A reporter such as luciferase makes a cellular process visible.

In test [7] the target is T4, Tyrosyl-tRNA synthetase, putative (Trypanosoma cruzi (strain CL Brener)) (UniProt Q4DSP6).
T4 sequence (whole entry): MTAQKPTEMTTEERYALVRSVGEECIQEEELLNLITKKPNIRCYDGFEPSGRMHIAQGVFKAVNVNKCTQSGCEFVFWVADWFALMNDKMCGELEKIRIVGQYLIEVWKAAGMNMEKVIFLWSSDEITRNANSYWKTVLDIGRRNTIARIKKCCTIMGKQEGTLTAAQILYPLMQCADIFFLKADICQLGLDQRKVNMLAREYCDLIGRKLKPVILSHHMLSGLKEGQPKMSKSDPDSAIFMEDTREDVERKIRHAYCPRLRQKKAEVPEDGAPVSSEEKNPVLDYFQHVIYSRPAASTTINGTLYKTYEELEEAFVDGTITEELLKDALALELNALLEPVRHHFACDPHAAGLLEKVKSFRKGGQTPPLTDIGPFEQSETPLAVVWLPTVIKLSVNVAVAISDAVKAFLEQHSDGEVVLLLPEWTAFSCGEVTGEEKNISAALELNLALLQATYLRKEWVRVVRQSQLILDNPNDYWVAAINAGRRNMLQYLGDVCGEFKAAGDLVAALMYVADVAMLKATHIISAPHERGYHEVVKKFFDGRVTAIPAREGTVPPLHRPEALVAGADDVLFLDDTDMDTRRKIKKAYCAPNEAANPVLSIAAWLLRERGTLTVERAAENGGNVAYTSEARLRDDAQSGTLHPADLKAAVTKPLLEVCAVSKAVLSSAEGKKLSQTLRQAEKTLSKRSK
Put plainly: Trypanosoma cruzi tyrosyl tRNA synthetase (TcYRS) _High Tyrosine SOP. Also: in the data most compounds retested in dose-response had high values. The test is classed as functional. To be noted: 30 µM.

For test [8], the target named is T4, Tyrosyl-tRNA synthetase, putative (Trypanosoma cruzi (strain CL Brener)). Put plainly: Trypanosoma cruzi tyrosyl tRNA synthetase (TcYRS) SOP. To be noted: 30 µM. It is filed as functional.
Test [9] has as its target Chromo domain-containing protein 1 (Saccharomyces cerevisiae (strain ATCC 204508 / S288c) (Baker's yeast)) (UniProt P32657). Put plainly: ScCHD-1 Enzyme Inhibition Assay. Also: in the data most compounds retested in dose-response had high values. The test is classed as functional. As to conditions: 30 µM.

Structures are written as SMILES. For some of these results: Potency and affinity values are given separately.

Sequence of Sialic acid-binding Ig-like lectin 9 (Homo sapiens) (Q9Y336 whole entry): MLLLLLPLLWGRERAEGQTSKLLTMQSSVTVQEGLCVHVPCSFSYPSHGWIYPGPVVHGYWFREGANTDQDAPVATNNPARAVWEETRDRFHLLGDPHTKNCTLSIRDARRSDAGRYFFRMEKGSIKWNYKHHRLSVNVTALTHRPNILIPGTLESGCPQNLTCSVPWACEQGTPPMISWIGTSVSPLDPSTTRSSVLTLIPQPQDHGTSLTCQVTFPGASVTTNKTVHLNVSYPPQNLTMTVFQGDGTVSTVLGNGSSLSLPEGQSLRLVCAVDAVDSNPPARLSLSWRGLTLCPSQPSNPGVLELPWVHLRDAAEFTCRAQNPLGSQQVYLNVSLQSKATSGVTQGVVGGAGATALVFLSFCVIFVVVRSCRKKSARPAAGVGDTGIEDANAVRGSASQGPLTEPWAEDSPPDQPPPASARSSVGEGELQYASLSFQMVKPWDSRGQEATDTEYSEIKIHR
Sequence of Chromo domain-containing protein 1 (Saccharomyces cerevisiae (strain ATCC 204508 / S288c) (Baker's yeast)) (P32657 whole entry, the tested form may be a part): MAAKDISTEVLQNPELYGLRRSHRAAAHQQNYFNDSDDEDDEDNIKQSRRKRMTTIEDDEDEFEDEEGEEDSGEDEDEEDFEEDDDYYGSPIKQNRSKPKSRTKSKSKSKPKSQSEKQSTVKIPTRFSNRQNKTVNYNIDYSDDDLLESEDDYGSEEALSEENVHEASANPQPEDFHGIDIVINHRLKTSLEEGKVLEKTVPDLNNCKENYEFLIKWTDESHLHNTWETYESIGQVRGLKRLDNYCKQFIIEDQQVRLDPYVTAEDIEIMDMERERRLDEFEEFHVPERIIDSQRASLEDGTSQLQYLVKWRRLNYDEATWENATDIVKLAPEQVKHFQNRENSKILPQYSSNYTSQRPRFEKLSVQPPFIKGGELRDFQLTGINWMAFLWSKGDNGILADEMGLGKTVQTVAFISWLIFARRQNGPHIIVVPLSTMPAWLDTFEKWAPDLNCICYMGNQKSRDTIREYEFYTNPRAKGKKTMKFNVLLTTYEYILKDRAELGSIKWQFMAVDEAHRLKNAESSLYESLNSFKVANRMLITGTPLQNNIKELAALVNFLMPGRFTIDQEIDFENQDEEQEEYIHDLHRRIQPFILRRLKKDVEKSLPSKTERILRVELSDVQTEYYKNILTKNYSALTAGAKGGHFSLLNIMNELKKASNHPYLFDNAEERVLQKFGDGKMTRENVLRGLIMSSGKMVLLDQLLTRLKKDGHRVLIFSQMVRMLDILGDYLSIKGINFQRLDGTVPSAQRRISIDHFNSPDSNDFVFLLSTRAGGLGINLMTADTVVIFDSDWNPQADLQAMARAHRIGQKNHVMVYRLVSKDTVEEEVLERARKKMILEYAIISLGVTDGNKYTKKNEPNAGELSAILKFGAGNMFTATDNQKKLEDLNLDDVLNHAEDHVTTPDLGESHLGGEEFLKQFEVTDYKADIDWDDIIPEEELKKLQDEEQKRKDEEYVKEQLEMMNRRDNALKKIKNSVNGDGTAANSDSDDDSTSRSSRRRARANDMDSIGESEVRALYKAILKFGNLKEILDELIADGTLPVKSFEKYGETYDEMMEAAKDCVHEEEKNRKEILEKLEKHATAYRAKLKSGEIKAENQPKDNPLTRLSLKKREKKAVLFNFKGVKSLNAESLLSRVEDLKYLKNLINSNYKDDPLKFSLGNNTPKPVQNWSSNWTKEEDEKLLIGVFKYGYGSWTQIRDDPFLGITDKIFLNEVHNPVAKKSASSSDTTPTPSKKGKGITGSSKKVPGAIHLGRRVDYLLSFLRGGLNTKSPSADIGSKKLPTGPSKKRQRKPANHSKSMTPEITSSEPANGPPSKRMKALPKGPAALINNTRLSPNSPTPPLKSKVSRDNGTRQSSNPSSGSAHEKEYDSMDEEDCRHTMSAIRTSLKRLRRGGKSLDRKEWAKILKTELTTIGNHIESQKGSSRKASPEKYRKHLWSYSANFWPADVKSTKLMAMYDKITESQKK
Sequence of Protein translocase subunit SecA (Escherichia coli (strain K12)) (P10408 whole entry): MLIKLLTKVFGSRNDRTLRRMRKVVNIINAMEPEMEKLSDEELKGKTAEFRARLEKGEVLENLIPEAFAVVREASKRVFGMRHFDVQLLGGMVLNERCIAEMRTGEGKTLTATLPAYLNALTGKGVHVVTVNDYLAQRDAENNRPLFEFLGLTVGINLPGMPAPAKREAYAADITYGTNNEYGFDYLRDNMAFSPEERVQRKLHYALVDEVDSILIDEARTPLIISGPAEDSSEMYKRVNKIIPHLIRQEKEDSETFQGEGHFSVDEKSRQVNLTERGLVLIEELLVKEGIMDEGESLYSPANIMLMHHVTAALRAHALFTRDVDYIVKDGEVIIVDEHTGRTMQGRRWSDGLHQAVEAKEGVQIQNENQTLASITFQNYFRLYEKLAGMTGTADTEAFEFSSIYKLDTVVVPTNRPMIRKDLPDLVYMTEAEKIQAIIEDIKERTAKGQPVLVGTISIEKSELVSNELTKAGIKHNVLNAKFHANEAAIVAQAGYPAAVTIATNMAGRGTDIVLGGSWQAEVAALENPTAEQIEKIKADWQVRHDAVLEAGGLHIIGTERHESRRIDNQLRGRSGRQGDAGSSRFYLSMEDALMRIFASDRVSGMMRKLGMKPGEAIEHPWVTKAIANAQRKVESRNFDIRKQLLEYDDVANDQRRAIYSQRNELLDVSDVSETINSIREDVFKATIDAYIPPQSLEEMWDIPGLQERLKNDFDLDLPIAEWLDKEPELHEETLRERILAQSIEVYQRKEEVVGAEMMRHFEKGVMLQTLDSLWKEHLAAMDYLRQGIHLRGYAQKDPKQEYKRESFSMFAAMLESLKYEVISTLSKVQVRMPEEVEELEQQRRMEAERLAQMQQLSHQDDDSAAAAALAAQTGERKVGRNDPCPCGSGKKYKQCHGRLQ

As to `COc1ccccc1NC(=O)NCC(O)(c1ccccc1)C1CC1` (stereo unspecified), the Percent Effect in [1] is -6.75%; in test [2], 11%; in [3], -22.1%; in test [4], 33.1%; with Trypanosoma cruzi, 7.05%; in test [5], 7.27%. Moreover, the Percent Effect is 12.9% in test [6]; 7.23% in the test listed under Homo sapiens; 0% in test [7]; 10% in test [8]; -6.95% in test [9].
As for `Cc1ccc(C(=O)NS(=O)(=O)c2ccccc2C)c(=O)[nH]1`, the Percent Effect in test [1] is -3.76%; in test [2] it was 8.11%; in [3], -4.75%; in test [4], 9.94%; with Trypanosoma cruzi, -5.85%; in test [5], -6.84%. Further, the Percent Effect worked out at 4.85% in test [6]; 15.8% in the test listed under Homo sapiens; 7.92% in test [7]; 6.1% in test [8]; 1.56% in test [9].
For `CCOc1cccc(CNc2ccccc2C(=O)OC)c1O`, the Percent Effect in test [1] was 2.18%; in [2], 6.67%; in [3], -9.62%; in test [4] it was -4.44%; in the test with Trypanosoma cruzi it was -4.32%; in test [5], -10.7%. The Percent Effect in test [6] is 19%; in the test listed under Homo sapiens, 21.5%; in test [7], 3.17%; in [8], 7.69%; in [9], -13.3%.
For `CN1N=C(C(=O)NCc2ccc3c(c2)CCCN3C)CCC1=O`, the Percent Effect is -4.45% in test [1]; 8.86% in test [2]; 30.5% in test [3]; -1.03% in [4]; 4.41% in the test with Trypanosoma cruzi; 0.215% in [5]. Besides, the Percent Effect in test [6] is 21.4%; in the test listed under Homo sapiens it was 0.664%; in [7], 6.25%; in test [8], 10.1%; in test [9], -23%.
On to `Cc1cc(NC(=O)CN(C)C2CCCN(c3cccnn3)C2)n(C)n1` (stereo unspecified), for which the Percent Effect in test [1] is -4.44%; in test [2], 7.89%; in [3], -28.4%; in test [4], 2.85%; with Trypanosoma cruzi it was 12.2%; in test [5] it was -1.8%. The Percent Effect is 10.6% in [6]; -5.3% in the test listed under Homo sapiens; 4.43% in test [7]; 13.6% in [8]; 6.51% in test [9].
On to `Cn1ccnc1CN1CCC2(CC(=O)N(c3cccc(F)c3)C2)C1` (stereo unspecified), for which the Percent Effect was 1.4% in [1]; 10.4% in [2]; 15% in test [3]; -4.43% in [4]; -7.2% in the test on Trypanosoma cruzi; 7.1% in [5]. In addition, the Percent Effect in test [6] was 14.8%; in the test listed under Homo sapiens it was 6.27%; in test [7] it was 7.41%; in [8], 14.1%; in [9] it was -7.71%.
With `O=C(Nc1nccs1)N1CCCC(N2CCNC2=O)C1` (stereo unspecified), the Percent Effect in test [1] is -3.07%; in test [2], 11%; in [3], 7.04%; in test [4] it was 15.8%; with Trypanosoma cruzi, 0.196%; in test [5] it was 17.3%. Besides, the Percent Effect was 21.1% in [6]; 2.14% in the test filed under Homo sapiens; 4.3% in test [7]; 22.5% in test [8]; -6.39% in [9].
Regarding `CC(C)OCCN1CCN(C(=O)c2cccc(CC#N)c2)CC1`, the Percent Effect in [1] was -0.779%; in test [2] it was 18.2%; in test [3], -4.35%; in test [4], -10.2%; in the test on Trypanosoma cruzi, -8.99%; in test [5], 4.27%. Moreover, the Percent Effect in test [6] was 11.2%; in the test filed under Homo sapiens it was 18.6%; in test [7], 4.85%; in test [8], 9.76%; in test [9] it was -7.58%.
On to `CCn1cc(NC(=O)NCC(C)O)cn1` (stereo unspecified), for which the Percent Effect in [1] was -0.762%; in test [2] it was 17.7%; in test [3], -8.6%; in [4], -3.54%; in the test on Trypanosoma cruzi, -0.85%; in test [5], 4.18%. Moreover, the Percent Effect was 5.65% in test [6]; 1.36% in the test filed under Homo sapiens; 8.37% in test [7]; -24.1% in [8]; -7.2% in [9].
`CCOC[C@H]1CC[C@H]2[C@H](CCN2C(=O)c2ccncc2F)O1`: the Percent Effect is -2.56% in test [1]; 2.7% in [2]; 3.1% in [3]; -3.88% in [4]; 1.07% with Trypanosoma cruzi; 3.72% in [5]. Also, the Percent Effect in test [6] is 5.92%; in the test listed under Homo sapiens, -17.8%; in [7] it was 2.15%; in test [8] it was 3.7%; in [9], -2.81%.
Consider `O=C(Cn1ccc2ccc(Br)cc21)NC[C@@H]1CCCN2CCCC[C@H]12`, for which the Percent Effect was -9.26% in [1]; -4% in test [2]; 0.939% in test [3]; -2.99% in test [4]; -5.5% in the test on Trypanosoma cruzi; -12.8% in test [5]. For the same molecule, the Percent Effect is 2.03% in [6]; 7.57% in the test filed under Homo sapiens; 0% in test [7]; -56.4% in test [8]; -8.03% in [9].
